# PubChem BioAssay (NCATS)
# Records with an inconclusive call do not appear. Where a call stands in place of a potency, no number is given. Active and inactive are the calls of the source. Unless noted, calls follow the shape of the dose curve; as a rule, active = well fitted curve in the direction sought with a large enough effect; inconclusive = small, poorly fitted or top-dose-only effect, or another doubt; inactive = no such curve, though single readings can be large; an effect the other way counts as inactive or inconclusive.
# Columns and labels:
# Papain (Carica papaya) = Papain (Carica papaya) (UniProt P00784); experiment: Primary qHTS assay for inhibitors of the protease papain (AID 1645873);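 also: papain turnover of Z-FR-AMC read as the AMC fluorescence gain over 10 min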
# [1] = target: Catechol O-methyltransferase (Homo sapiens) (UniProt P21964); experiment: Confirmatory Screen for Target Class Profiling of Small Molecule Inhibitors of Methyltransferases (AID 1745852; calls by dose curve; also: potency is read from the fitted curve at half-maximal effect); conditions: MTase-Glo luminescence, SAH detection, recombinant enzyme; measured here: COMT max response; stronger effect = lower value
# [2] = target: Guanidinoacetate N-methyltransferase (Homo sapiens) (UniProt Q14353); experiment: as above; conditions: MTase-Glo luminescence, SAH detection, recombinant enzyme; activity change, negative = inhibition: at 57.3 µM (top of the series) unless noted
# [3] = target: Nicotinamide N-methyltransferase (Homo sapiens) (UniProt P40261); experiment: as above; conditions: MTase-Glo luminescence, SAH detection, recombinant enzyme; measured here: NNMT max response; stronger effect = lower value
# [4] = target: Phenylethanolamine N-methyltransferase (Homo sapiens) (UniProt P11086); experiment: as above; conditions: MTase-Glo luminescence, SAH detection, recombinant enzyme; measured here: PNMT max response; stronger effect = lower value
# [5] = Primary qHTS for inhibitors of nuclear receptor binding SET domain protein 2 (NSD2) in an RCH-ACV wild type WT cells (2C) (AID 1645877); also: nearly all actives have a fitted effect of over 70% in size; also: potency is read from the fitted curve at half-maximal effect
# [6] = target: Rap guanine nucleotide exchange factor 3 (Homo sapiens) (UniProt O95398); experiment: Confirmatory qHTS for antagonist of cAMP-regulated guanine nucleotide exchange factor 3 (EPAC1) (AID 1645880); also: nearly all actives have a fitted effect of over 55% in size
# Method in brief: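 Released BODIPY-GDP fluoresces less than Rap1-bound BODIPY-GDP; the signal is followed at 480/540 nm at 5-min intervals over 30 min, after 5 min at room temperature. Reactions contain 100 nM EPAC1, 250 nM RAP1B-BODIPY-GDP and 50 uM GDP; results are normalized to ATA and DMSO.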
# [7] = target: Rap guanine nucleotide exchange factor 3 (Homo sapiens) (UniProt O95398); experiment: Confirmatory qHTS for agonist of cAMP-regulated guanine nucleotide exchange factor 3 (EPAC1) (AID 1645881); also: nearly all actives have a fitted effect of over 75% in size; also: potency is read from the fitted curve at half-maximal effect
# [8] = target: Rap guanine nucleotide exchange factor 4 (Homo sapiens) (UniProt Q8WZA2); experiment: Confirmatory qHTS for agonist of cAMP-regulated guanine nucleotide exchange factor 4 (EPAC2) (AID 1645884);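 also: nucleotide exchange releases bodipy-GDP from Rap1 and this lowers its fluorescence; nearly all actives have a fitted effect of over 65% in size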; also: potency is read from the fitted curve at half-maximal effect
# [9] = target: Rap guanine nucleotide exchange factor 4 (Homo sapiens) (UniProt Q8WZA2); experiment: Confirmatory qHTS for antagonist of cAMP-regulated guanine nucleotide exchange factor 4 (EPAC2) (AID 1645885); also: nearly all actives have a fitted effect of over 25% in size; also: potency is read from the fitted curve at half-maximal effect
# [10] = Primary qHTS for inhibitors of nuclear receptor binding SET domain protein 2 (NSD2) in an isogenic RCH-ACV NSD2 p.E1099K mutant (9B) (AID 1645876); also: nearly all actives have a fitted effect of over 70% in size; also: potency is read from the fitted curve at half-maximal effect
# [11] = NCATS anti-infectives library activity on HEK293 viability as a counter-qHTS vs the C. elegans viability qHTS (AID 1745854)
# Method in brief: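 Cytotoxicity counter-screen to a worm viability qHTS: CellTiter-Glo luminescence read 10 min after reagent addition. Compounds (final up to 41.7 uM, a 1:5 dilution series) incubated 24 hr at 37C with 1,500 HEK293 cells per well; digitonin control.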
# [12] = HepG2 viability counterscreen (readout 2: ATP content) against the NCATS DSHEA and TCM libraries (AID 1794840);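 also: HepG2 cells exposed to substances for about 24 h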
# Method in brief: (§1)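 After HepG2 cells attach for ~4 h, substances are added and incubated ~24 h at 37C, 5% CO2. GF-AFC fluorescence then CellTiter-Glo luminescence give protease and ATP readouts.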
# [13] = HepG2 viability counterscreen (readout 1: protease activity) against the NCATS DSHEA and TCM libraries (AID 1794841);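 also: cells exposed to compounds for about 24 h before the protease read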
# Method in brief: as §1
# [14] = NCATS anti-infectives library activity on the primary C. elegans qHTS viability assay (AID 1745855; calls by dose curve; also: potency is read from the fitted curve at half-maximal effect)
# Method in brief: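 GFP read-out by 488 nm laser cytometry at day 0, 3 and 7, gated on object perimeter, area and peak intensity, scored viability of PE254-GFP-FLuc worms exposed to compound in S medium with bacterial capsules at 21 °C.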
# [15] = target: Nuclear receptor subfamily 1 group I member 3 (Homo sapiens) (UniProt Q14994); experiment: Primary qHTS for antagonist of constitutive androstane receptor (CAR) against the NCATS DSHEA and TCM libraries (AID 1794836)
# Method in brief: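 HepG2 cells stably carrying hCAR and a CYP2B6 luciferase reporter (2,500 cells/well) attached for 5 h, then received compounds with 48 uM CITCO for 24 h at 37C. ONE-Glo luminescence read antagonism; CellTiter-Fluor (405/540 nm) gave viability.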
# [16] = Viability counterscreen for antagonist of constitutive androstane receptor (CAR) against the NCATS DSHEA and TCM libraries (AID 1794837);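 also: compound exposure lasted 24 h before viability reading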
# Method in brief: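 Counterscreen performed in a 1536-well qHTS format using HepG2-CYP2B6-hCAR cells; samples titrated in the presence of 48 uM CITCO, with viability measured fluorometrically (405/540 nm) after 24 h.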
# [17] = Viability counterscreen for agonist of constitutive androstane receptor (CAR) against the NCATS DSHEA and TCM libraries (AID 1794838)
# Method in brief: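 Multiplexed counterscreen: after 24 h compound exposure with 0.75 uM PK11195, HepG2-CYP2B6-hCAR viability was quantified fluorimetrically (CellTiter-Fluor, 405/540 nm) prior to the ONE-Glo luciferase read.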
# [18] = target: Nuclear receptor subfamily 1 group I member 3 (Homo sapiens) (UniProt Q14994); experiment: Primary qHTS for agonist of constitutive androstane receptor (CAR) against the NCATS DSHEA and TCM libraries (AID 1794839);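 also: HepG2 cells expressing human CAR with a CYP2B6 reporter plus PK11195 antagonist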
# Method in brief: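 Concentration–response screen in HepG2-CYP2B6-hCAR cells under 0.75 µM PK11195; 24 h exposure; luminescent reporter signal with multiplexed fluorescent viability.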
# Nicotinamide N-methyltransferase (Homo sapiens), sequence (P40261 whole entry, looked up): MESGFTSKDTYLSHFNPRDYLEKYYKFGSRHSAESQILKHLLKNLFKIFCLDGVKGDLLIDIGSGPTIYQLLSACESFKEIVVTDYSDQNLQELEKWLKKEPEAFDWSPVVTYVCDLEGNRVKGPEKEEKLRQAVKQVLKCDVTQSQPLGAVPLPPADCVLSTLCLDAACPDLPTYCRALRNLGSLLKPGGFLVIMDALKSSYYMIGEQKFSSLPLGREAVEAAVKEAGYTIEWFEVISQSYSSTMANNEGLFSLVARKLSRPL
# Rap guanine nucleotide exchange factor 4 (Homo sapiens), sequence (Q8WZA2 whole entry, looked up, the tested form may be a part): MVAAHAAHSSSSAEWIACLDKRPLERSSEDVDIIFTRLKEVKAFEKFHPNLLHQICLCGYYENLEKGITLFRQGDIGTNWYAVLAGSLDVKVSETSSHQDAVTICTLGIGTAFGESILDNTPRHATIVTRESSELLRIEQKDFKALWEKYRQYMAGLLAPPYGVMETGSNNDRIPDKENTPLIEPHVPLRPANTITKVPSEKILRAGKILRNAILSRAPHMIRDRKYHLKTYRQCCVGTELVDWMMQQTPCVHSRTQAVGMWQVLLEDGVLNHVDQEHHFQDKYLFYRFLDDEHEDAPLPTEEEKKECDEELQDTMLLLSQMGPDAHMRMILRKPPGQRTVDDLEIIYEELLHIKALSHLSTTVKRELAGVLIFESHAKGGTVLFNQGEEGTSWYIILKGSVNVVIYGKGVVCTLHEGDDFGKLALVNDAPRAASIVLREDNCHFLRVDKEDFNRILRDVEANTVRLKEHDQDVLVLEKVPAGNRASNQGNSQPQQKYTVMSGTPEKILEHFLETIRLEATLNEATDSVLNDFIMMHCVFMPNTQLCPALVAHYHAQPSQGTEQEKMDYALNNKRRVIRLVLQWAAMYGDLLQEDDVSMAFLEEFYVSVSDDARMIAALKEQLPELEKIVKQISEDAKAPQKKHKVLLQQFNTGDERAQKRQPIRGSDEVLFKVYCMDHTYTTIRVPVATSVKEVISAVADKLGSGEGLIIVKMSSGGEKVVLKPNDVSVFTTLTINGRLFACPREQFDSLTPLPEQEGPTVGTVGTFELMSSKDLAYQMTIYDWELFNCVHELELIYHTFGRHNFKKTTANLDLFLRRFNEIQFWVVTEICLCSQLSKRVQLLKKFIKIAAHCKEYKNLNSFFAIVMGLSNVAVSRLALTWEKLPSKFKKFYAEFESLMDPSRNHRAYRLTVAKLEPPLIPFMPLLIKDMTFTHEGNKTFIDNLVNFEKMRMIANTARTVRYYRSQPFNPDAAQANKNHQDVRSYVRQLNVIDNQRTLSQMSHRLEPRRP
# Nuclear receptor subfamily 1 group I member 3 (Homo sapiens), sequence (Q14994 whole entry, looked up): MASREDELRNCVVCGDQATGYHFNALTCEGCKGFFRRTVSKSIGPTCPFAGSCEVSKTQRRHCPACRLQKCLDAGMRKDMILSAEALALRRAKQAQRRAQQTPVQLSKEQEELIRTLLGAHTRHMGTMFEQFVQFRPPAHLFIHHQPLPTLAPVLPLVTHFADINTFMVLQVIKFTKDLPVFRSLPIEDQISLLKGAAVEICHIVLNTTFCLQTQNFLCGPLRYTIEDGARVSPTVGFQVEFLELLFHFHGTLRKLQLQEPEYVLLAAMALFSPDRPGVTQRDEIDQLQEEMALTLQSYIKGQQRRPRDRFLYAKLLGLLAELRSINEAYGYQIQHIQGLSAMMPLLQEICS
# Catechol O-methyltransferase (Homo sapiens), sequence (P21964 whole entry, looked up): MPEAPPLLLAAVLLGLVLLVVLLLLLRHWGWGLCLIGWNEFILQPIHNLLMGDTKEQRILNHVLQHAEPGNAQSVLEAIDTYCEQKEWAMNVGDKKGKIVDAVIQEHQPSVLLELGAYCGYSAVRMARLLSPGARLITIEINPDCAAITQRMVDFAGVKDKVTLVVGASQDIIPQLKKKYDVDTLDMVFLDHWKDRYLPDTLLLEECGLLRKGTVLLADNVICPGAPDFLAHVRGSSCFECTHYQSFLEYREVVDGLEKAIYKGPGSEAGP
# Rap guanine nucleotide exchange factor 3 (Homo sapiens), sequence (O95398 whole entry, looked up): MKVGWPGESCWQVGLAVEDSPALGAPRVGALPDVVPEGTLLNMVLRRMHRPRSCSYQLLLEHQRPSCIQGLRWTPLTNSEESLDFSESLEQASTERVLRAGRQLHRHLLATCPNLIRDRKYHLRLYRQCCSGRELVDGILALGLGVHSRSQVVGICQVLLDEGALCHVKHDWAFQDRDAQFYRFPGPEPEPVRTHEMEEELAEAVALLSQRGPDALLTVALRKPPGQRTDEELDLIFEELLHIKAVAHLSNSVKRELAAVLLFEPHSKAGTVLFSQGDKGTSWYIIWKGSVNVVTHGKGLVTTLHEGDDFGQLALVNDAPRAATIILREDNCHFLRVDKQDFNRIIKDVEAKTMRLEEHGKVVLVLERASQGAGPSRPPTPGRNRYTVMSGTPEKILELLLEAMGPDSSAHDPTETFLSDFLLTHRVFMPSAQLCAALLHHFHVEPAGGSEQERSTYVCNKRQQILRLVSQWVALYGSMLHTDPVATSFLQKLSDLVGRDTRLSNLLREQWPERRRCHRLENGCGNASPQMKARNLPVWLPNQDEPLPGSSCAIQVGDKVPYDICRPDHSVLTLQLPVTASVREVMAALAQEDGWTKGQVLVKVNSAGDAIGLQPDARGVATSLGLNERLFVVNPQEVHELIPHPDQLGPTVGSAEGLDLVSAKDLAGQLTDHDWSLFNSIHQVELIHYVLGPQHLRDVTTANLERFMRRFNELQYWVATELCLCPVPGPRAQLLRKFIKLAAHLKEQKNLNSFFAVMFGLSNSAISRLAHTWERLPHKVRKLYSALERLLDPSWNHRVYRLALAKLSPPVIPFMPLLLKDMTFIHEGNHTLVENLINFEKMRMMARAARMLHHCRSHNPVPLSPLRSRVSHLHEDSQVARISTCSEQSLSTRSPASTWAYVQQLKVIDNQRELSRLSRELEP
# Phenylethanolamine N-methyltransferase (Homo sapiens), sequence (P11086 whole entry, looked up, the tested form may be a part): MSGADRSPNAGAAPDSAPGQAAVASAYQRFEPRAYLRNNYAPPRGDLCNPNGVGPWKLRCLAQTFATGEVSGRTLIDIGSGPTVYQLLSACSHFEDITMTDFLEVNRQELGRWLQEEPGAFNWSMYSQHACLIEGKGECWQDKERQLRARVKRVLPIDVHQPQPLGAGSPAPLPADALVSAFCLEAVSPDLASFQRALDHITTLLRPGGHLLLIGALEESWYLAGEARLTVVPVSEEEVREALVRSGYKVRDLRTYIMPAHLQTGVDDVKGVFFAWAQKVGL
# Papain (Carica papaya), sequence (P00784 whole entry, looked up): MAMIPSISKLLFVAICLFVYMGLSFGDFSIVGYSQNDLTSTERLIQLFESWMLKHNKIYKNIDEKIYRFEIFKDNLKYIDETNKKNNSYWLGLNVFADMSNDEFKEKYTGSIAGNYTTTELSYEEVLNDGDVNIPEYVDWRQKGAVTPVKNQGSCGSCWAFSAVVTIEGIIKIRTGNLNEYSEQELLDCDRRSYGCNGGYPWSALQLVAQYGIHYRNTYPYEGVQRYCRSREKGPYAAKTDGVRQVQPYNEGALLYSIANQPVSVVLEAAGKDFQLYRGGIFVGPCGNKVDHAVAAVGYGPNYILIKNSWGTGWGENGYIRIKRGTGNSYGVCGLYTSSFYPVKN
smiles,measurement,setting,value
CCCN1CCc2cc(O)cc3c2[C@H]1Cc1ccc(O)c(O)c1-3,Potency,Papain (Carica papaya),inactive
same,activity,[1],2.74%
same,"activity change, negative = inhibition",[2],-2.35%
same,activity,[3],-21.6%
same,activity,[4],0.0057%
COC1CC(OC2CCC3(C)C(=CCC4C3CCC3(C)C(C(C)OC5OC(COC6OC(CO)C(O)C(O)C6O)C(O)C(O)C5O)CCC43O)C2)OC(C)C1OC1OC(C)C(O)C(OC)C1O (stereo not given),"activity change, negative = cell killing",[5],0.676% [at 9.23 µM] (inactive)
COC(=O)C1(C)CCC(=O)C2(C)c3c(O)cc(C(C)C)cc3C(O)C(OC(C)=O)C12 (stereo not given),Potency,[5],inactive
O=c1[nH]cc(N(CCCl)CCCl)c(=O)[nH]1,outcome,[6],inactive
same,Potency,[7],inactive
same,Potency,[8],inactive
same,Potency,[9],inactive
O=C1OC2(c3cc(Br)c(O)cc3Oc3c2cc(Br)c(O)[c]3[Hg])c2ccccc21 (stereo not given),"activity, negative = inhibition",[6],245% [at 22 µM] (inactive)
same,Potency,[7],4.75 µM (active)
same,Potency,[8],1.34 µM (active)
Clc1ccc(OCC2=NCCN2)cc1Cl,Potency,[10],inactive
same,Potency,[5],inactive
Cc1cc(C(=O)CN2CCCC2)c(C)n1-c1ccc(F)cc1,Potency,[10],inactive
same,Potency,[5],inactive
same,outcome,[11],inactive
O=[N+]([O-])c1cc(O)c(O)c([N+](=O)[O-])c1,Potency,[7],inactive
same,Potency,[8],inactive
CNc1ccc2oc(C[C@H]3O[C@@]4(CC[C@H]3C)O[C@H]([C@H](C)C(=O)c3ccc[nH]3)[C@H](C)C[C@H]4C)nc2c1C(=O)O,activity,[1],-3.19%
same,Potency,[2],34.3 µM (active)
same,activity,[3],-35.2%
same,activity,[4],-4.07%
COC(=O)C1(C)CCC(O)C2(C)c3c(O)cc(C(C)C)cc3C(O)C(OC(C)=O)C12 (stereo not given),Potency,[10],inactive
same,Potency,[5],inactive
CN1C(=O)c2ccccc2NC(=O)[C@]12O[C@@H]2c1ccccc1,Potency,[10],inactive
same,Potency,[5],inactive
C[C@]12Cc3cn4c(nc3C=C1CCC1C2CC[C@@]2(C)[C@H]1CC[C@@]2(O)C#N)nc1ccccc14 (stereo not given in full),activity,[1],-23.1%
same,Potency,[2],0.611 µM (active)
same,activity,[3],-35.3%
same,activity,[4],-11.6%
C[C@@H]1[C@@H]2Cc3ccc(O)cc3[C@@]1(C)CCN2CC1CC1,activity,[1],7.89%
same,"activity change, negative = inhibition",[2],6.66%
same,activity,[3],-1.08%
same,activity,[4],4.55%
COc1ccc2[nH]c3c(c2c1)CCNC3,activity,[1],-6.01%
same,"activity change, negative = inhibition",[2],5.37%
same,activity,[3],-13.7%
same,activity,[4],-2.07%
C1=C2CCCN[C@H]2[C@@H]2C[C@H]1[C@H]1CCCCN1C2,Potency,[10],inactive
same,outcome,[11],inactive
COC1=CC(=O)O[C@@H](/C=C/c2ccccc2)C1,Potency,[10],inactive
same,outcome,[12],inactive
same,outcome,[13],inactive
CC(=O)OC12C(O)C(C)C3(O)C4C=C(C)C(=O)C4CC(CO)=CC3C1C2(C)C (stereo not given),Potency,[10],inactive
same,Potency,[5],inactive
CN(N=O)c1ccc(O)c(O)c1,activity,[1],-69.3%
same,Potency,[2],27.3 µM (active)
same,activity,[3],-14.9%
same,activity,[4],-27.8%
C/C=C(\C)C(=O)OC1CC2C(C)(C)OC(=O)CC(OC(C)=O)C2(C)C2CC(OC(=O)C(C)C)C3(C)C(c4ccoc4)CC4OC43C12C (stereo not given),Potency,[10],inactive
same,Potency,[5],inactive
O=C(O)c1ccnc2cc(C(OCCN3CCCCC3)c3ccccc3Cl)[nH]c12 (stereo not given),Potency,[10],inactive
same,outcome,[11],inactive
same,Potency,[14],inactive
CCCn1c(C)c(C(=O)c2ccc3ccccc3c2)c2ccccc21,outcome,[6],inactive
same,Potency,[7],inactive
same,Potency,[8],inactive
C[C@@](O)(COc1ccc(C#N)cc1)C(=O)Nc1ccc(C#N)c(C(F)(F)F)c1,Potency,[5],inactive
C[C@@]12C[C@@H](c3ccoc3)OC(=O)C1CC[C@]1(C)[C@H]2[C@H]2C=C[C@]1(O)C(=O)O2 (stereo not given in full),Potency,[10],inactive
same,Potency,[5],inactive
O=C1CN=C(c2ccccc2)c2cc(Cl)ccc2N1CC1CC1,outcome,[6],inactive
same,Potency,[7],inactive
same,Potency,[9],55.5 µM (active)
CN1CCCC1CCOC(c1cc2nccc(C(=O)O)c2[nH]1)c1ccccc1Cl (stereo not given),Potency,[10],inactive
same,outcome,[11],inactive
Cc1c(Cl)cccc1S(=O)(=O)Nc1nc(CC(=O)N2CCN(C)CC2)cs1,Potency,[10],inactive
same,Potency,[5],inactive
COC1CC(O[C@H]2CC[C@@]3(C)C(=CCC4C3C(O)[C@@H](O)[C@]3(C)[C@@H](C(C)=O)CC[C@]43O)C2)OC(C)C1OC1CC(OC)C(OC2OC(C)C(O)C(O)C2O)C(C)O1 (stereo not given in full),"activity change, negative = viability loss",[10],-2.91% [at 9.23 µM] (inactive)
same,"activity change, negative = cell killing",[5],-4.48% [at 9.23 µM] (inactive)
COc1cc(C(=O)O[C@H]2[C@@H]3C=CO[C@@H](O[C@@H]4O[C@H](CO)[C@@H](O)[C@H](O)[C@H]4O)[C@@H]3[C@@]3(CO)O[C@@H]23)ccc1O,Potency,[10],inactive
same,Potency,[5],inactive
same,activity,[1],-83.5%
same,"activity change, negative = inhibition",[2],-1.53% [at 29.8 µM]
same,activity,[3],-4.95%
same,activity,[4],-3.91%
same,outcome,[11],inactive
C/C=C(\C)C(=O)OC1CC2C(CC=C3CC(OC4CC(OC)C(OC5CC(OC)C(OC6OC(C)C(OC7OC(CO)C(O)C(O)C7O)C(OC)C6O)C(C)O5)C(C)O4)CCC32C)C2(O)CCC(C(C)=O)C12C (stereo not given),"activity change, negative = viability loss",[10],-7.24% [at 9.23 µM] (inactive)
same,"activity change, negative = cell killing",[5],-1.79% [at 9.23 µM] (inactive)
O=C/C=C/c1ccccc1,outcome,[15],inactive
same,outcome,[16],inactive
same,outcome,[17],inactive
same,outcome,[18],inactive
same,outcome,[12],inactive
same,outcome,[13],inactive
CNC(C)C(O)c1ccc(O)cc1 (stereo not given),outcome,[15],inactive
same,outcome,[16],inactive
same,outcome,[17],inactive
same,outcome,[18],inactive
same,outcome,[12],inactive
same,outcome,[13],inactive
CC(C)(C)c1cc(O)ccc1O,Potency,[7],inactive
same,Potency,[8],inactive
C[C@]12CC[C@H]3[C@@H](CC[C@@]45O[C@@H]4C(O)=C(C#N)C[C@]35C)[C@@H]1CC[C@@H]2O,Potency,[10],16.6 µM (active)
same,Potency,[5],13.2 µM (active)
CCCCCOc1cc2c(cc1-c1cc(/C=C/C(=O)O)ccc1O)C(C)(C)CCC2(C)C,activity,[1],-5.76%
same,"activity change, negative = inhibition",[2],-6.96%
same,activity,[3],-28.2%
same,activity,[4],0.0952%
CCC1NC(=O)C2C(Cl)C(Cl)CN2C(=O)C(C(C)O)NC(=O)CC(c2ccccc2)NC(=O)C(CO)NC1=O (stereo not given),Potency,[10],inactive
same,Potency,[5],inactive
CCCCCc1cc(O)c2c(c1)OC(C)(C)[C@@H]1CCC(C)=C[C@@H]21,Potency,[7],inactive
same,Potency,[8],inactive
Oc1ccc2c3c1O[C@H]1[C@H](N(CCCl)CCCl)CC[C@@]4(O)[C@@H](C2)N(CC2CC2)CC[C@]314,"activity change, negative = viability loss",[10],-5.8% [at 9.23 µM] (inactive)
same,"activity change, negative = cell killing",[5],-7.37% [at 9.23 µM] (inactive)
O=Cc1ccco1,outcome,[12],inactive
same,outcome,[13],inactive
O=c1c2ccccc2[se]n1-c1ccccc1,Potency,[14],18.3 µM (active)
